From paper PMC7862700, “An all-to-all approach to the identification of sequence-specific readers for epigenetic DNA modifications on cytosine”

Assays:
Experiment in all cases: DAPPL (digital affinity profiling via proximity ligation, sequencing); 10 mM Tris-HCl pH 7.5, 50 mM NaCl, 1 mM DTT, 4% glycerol, room temperature, 30 min; GST-TFs on glutathione beads, 16-mer random dsDNA library, 0.1% formaldehyde crosslink after washing; high values mean tight binding
FLI1 = biological target: T1, FLI1 (Homo sapiens, UniProt Q01543 1-452); settings: protein: recombinant; tags: N-terminal GST; dsDNA, one strand shown
T1 sequence: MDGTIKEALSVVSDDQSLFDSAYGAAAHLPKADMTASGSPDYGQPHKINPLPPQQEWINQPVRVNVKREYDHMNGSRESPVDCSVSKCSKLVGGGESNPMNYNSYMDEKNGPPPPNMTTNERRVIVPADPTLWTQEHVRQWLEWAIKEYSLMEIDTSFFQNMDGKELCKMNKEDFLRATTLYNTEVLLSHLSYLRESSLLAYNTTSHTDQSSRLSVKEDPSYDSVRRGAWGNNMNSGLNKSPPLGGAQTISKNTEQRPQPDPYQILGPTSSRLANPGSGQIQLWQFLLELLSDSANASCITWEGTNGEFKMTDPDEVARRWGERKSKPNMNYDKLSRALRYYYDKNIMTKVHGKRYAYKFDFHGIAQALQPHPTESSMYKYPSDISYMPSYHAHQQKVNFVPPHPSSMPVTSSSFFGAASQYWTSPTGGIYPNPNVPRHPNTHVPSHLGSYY
Method in brief: (§1)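 Beads coated with glutathione captured GST-fused human transcription factors that had been expressed in yeast, and the factors were then given DNA barcodes and pooled with a tag-only sample. The pools were incubated with 200 nmole of a random double-stranded 16-mer DNA library in Tris/NaCl/DTT/glycerol buffer for 30 min at room temperature, washed, crosslinked with 0.1% formaldehyde and proximity-ligated with BsaI/T4 ligase at 37 °C for 1 h. PCR amplification and Illumina NextSeq500 sequencing came last. Binding signal is each hexamer's read frequency for a factor divided by its frequency for the tag-only sample.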

ELK1 = biological target: T2, ELK1 (Homo sapiens, UniProt P19419 1-428); settings: protein: recombinant; tags: N-terminal GST; dsDNA, one strand shown
T2 sequence: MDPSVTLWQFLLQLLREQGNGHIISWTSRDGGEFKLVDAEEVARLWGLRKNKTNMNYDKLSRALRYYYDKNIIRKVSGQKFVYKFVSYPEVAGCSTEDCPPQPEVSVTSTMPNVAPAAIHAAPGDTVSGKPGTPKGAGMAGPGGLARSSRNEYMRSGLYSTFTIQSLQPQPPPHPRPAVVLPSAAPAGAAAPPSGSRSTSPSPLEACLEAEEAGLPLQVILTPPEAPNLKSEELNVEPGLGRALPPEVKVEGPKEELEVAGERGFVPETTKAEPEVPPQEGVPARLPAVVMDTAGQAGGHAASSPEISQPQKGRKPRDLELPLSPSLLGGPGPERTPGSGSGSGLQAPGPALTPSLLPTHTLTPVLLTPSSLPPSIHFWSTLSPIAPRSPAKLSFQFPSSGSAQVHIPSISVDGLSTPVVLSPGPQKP
Method in brief: as §1

GABPA = biological target: T3, GABPA (Homo sapiens, UniProt Q06546 1-454); settings: protein: recombinant; tags: N-terminal GST; dsDNA, one strand shown
T3 sequence: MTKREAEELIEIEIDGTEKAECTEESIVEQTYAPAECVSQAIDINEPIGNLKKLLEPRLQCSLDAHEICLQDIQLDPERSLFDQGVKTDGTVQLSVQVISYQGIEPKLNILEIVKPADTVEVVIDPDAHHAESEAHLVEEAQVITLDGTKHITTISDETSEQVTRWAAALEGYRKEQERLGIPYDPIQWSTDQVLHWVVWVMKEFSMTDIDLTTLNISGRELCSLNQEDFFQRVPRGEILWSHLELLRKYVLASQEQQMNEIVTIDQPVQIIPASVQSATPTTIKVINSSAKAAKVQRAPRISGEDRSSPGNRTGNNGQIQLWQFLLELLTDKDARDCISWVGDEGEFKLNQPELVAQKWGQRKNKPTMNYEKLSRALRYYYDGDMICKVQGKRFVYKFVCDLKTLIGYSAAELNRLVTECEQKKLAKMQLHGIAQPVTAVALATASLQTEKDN
Method in brief: as §1

ERG = biological target: T4, ERG (Homo sapiens, UniProt P11308 1-479); settings: protein: recombinant; tags: N-terminal GST; dsDNA, one strand shown
T4 sequence: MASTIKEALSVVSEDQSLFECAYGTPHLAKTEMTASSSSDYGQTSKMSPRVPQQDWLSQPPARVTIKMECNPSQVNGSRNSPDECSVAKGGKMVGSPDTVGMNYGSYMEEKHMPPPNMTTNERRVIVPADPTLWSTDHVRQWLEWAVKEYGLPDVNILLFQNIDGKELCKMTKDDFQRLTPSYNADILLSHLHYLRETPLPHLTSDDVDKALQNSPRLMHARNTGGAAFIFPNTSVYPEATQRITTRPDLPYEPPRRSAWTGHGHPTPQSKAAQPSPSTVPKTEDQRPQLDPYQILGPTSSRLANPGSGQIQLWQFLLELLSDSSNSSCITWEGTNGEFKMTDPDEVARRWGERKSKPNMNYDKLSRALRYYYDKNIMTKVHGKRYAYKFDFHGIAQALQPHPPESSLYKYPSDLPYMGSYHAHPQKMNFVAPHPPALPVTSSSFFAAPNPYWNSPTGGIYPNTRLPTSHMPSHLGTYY
Method in brief: as §1

ELF1 = ELF1 (Homo sapiens, UniProt P32519 1-619); settings: protein: recombinant; tags: N-terminal GST; dsDNA, one strand shown
Sequence of ELF1 (P32519 whole entry): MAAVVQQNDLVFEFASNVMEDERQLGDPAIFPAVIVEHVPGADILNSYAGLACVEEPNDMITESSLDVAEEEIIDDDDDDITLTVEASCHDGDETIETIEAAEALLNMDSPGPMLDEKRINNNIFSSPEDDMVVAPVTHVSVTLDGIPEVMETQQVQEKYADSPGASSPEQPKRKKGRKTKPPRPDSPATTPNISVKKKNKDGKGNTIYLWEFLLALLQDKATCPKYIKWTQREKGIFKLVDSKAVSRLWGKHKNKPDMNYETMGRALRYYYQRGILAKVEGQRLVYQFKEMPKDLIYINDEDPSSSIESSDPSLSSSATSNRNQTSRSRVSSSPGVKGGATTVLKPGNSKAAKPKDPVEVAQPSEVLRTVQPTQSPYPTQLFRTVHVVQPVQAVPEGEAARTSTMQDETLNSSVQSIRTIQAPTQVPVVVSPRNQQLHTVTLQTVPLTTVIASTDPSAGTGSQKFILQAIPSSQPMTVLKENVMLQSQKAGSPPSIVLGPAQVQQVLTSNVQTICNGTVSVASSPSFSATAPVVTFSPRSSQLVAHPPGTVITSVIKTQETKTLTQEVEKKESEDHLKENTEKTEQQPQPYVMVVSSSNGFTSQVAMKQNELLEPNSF
Method in brief: as §1

EHF = biological target: T5, EHF (Homo sapiens, UniProt Q9NZC4 1-300); settings: protein: recombinant; tags: N-terminal GST; dsDNA, one strand shown
T5 sequence: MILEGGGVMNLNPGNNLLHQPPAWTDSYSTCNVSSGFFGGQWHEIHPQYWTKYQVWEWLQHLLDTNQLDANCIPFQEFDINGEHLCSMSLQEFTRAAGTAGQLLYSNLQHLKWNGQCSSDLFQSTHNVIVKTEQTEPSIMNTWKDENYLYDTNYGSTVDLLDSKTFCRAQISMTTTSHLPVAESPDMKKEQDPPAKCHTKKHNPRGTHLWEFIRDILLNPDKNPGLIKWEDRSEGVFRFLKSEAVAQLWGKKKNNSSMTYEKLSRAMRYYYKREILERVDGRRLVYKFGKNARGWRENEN
Method in brief: as §1

SPI1 = SPI1 (Homo sapiens, UniProt P17947 1-270); settings: protein: recombinant; tags: N-terminal GST; dsDNA, one strand shown
Method in brief: as §1

SPIB = SPIB (Homo sapiens, UniProt Q01892 1-262); settings: protein: recombinant; tags: N-terminal GST; dsDNA, one strand shown
Sequence of SPIB (Q01892 whole entry): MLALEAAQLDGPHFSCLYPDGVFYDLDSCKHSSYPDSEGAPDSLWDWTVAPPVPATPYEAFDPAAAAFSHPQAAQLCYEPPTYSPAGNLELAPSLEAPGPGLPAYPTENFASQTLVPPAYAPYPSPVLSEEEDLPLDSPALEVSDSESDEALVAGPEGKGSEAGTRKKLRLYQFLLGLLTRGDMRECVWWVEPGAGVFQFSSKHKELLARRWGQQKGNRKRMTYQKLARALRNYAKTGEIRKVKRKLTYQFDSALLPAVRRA
Method in brief: as §1

ELK3 = biological target: T6, ELK3 (Homo sapiens, UniProt P41970 1-407); settings: protein: recombinant; tags: N-terminal GST; dsDNA, one strand shown
T6 sequence: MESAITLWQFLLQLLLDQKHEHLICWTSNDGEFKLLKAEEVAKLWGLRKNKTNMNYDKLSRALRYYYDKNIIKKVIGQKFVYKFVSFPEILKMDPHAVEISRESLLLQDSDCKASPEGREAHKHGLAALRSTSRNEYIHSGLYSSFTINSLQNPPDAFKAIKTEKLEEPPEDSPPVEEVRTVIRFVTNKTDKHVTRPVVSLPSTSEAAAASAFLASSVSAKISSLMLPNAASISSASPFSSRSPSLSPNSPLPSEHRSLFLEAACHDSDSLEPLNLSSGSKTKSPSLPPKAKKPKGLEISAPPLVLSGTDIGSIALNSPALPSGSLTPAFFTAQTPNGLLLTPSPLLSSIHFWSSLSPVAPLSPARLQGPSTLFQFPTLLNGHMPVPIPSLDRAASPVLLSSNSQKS
Method in brief: as §1

FEV = biological target: T7, FEV (Homo sapiens, UniProt Q99581 1-238); settings: protein: recombinant; tags: N-terminal GST; dsDNA, one strand shown
T7 sequence: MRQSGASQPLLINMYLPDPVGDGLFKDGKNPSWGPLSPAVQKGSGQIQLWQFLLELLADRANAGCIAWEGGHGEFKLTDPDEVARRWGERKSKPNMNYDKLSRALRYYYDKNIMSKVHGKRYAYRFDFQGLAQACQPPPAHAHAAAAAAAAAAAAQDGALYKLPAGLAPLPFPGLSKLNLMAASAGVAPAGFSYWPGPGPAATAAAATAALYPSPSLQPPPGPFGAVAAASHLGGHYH
Method in brief: as §1

ETV5 = ETV5 (Homo sapiens, UniProt P41161 1-510); settings: protein: recombinant; tags: N-terminal GST; dsDNA, one strand shown
Sequence of ETV5 (P41161 whole entry): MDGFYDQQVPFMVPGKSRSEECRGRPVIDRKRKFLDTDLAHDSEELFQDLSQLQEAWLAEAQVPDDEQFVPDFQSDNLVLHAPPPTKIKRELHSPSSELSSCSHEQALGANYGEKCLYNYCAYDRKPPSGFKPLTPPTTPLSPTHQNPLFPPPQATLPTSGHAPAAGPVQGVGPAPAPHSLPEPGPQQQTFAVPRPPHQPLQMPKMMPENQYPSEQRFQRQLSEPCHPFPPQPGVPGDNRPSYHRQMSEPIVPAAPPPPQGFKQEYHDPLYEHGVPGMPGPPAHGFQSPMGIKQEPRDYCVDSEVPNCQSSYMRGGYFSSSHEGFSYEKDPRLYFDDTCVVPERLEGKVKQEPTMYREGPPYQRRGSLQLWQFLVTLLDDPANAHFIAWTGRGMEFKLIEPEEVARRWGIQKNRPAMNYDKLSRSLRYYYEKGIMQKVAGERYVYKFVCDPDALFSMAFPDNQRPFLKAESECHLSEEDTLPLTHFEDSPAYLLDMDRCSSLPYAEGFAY
Method in brief: as §1

HSF1 = HSF1 (Homo sapiens, UniProt Q00613 1-529); settings: protein: recombinant; tags: N-terminal GST; chain copies: 3; dsDNA, one strand shown
Sequence of HSF1 (Q00613 whole entry): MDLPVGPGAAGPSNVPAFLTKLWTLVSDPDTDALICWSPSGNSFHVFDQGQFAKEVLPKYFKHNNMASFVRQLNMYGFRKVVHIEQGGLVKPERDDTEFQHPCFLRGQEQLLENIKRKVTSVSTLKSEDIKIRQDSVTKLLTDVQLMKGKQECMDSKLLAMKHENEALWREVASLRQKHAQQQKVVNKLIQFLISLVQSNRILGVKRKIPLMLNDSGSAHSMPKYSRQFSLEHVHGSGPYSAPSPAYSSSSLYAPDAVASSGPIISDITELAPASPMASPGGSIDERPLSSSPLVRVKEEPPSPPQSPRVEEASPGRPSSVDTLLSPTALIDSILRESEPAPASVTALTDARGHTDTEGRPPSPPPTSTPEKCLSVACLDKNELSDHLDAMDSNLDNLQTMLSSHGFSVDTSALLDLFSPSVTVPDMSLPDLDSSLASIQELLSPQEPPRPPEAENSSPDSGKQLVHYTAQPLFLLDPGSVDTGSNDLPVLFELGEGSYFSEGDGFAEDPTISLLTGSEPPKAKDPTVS
Method in brief: as §1

SPIC = biological target: T8, SPIC (Homo sapiens, UniProt Q8N5J4 1-248); settings: protein: recombinant; tags: N-terminal GST; dsDNA, one strand shown
T8 sequence: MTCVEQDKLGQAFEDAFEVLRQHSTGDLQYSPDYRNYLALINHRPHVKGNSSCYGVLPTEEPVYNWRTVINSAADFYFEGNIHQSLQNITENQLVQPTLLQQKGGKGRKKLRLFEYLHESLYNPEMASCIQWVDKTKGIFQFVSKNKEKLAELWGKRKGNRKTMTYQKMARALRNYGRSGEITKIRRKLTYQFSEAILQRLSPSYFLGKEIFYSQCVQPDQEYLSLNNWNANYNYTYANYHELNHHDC
Method in brief: as §1

ELF4 = ELF4 (Homo sapiens, UniProt Q99607 1-663); settings: protein: recombinant; tags: N-terminal GST; dsDNA, one strand shown
Sequence of ELF4 (Q99607 whole entry): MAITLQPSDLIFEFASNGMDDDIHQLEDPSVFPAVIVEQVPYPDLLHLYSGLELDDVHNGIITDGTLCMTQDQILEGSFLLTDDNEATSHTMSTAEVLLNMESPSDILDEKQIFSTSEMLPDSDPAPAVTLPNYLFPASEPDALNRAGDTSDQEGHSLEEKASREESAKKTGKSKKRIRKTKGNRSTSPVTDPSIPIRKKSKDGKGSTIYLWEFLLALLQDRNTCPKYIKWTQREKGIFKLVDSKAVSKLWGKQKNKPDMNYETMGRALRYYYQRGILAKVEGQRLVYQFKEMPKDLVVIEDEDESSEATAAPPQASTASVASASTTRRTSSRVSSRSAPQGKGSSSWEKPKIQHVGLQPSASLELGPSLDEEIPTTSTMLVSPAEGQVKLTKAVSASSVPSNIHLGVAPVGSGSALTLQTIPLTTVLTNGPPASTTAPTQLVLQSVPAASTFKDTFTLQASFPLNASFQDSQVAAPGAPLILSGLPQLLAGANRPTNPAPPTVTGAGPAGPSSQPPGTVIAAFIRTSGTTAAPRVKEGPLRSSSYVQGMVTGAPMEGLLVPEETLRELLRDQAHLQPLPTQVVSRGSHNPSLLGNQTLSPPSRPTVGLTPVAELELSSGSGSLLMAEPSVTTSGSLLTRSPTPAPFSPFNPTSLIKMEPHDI
Method in brief: as §1

ELK4 = biological target: T9, ELK4 (Homo sapiens, UniProt P28324-2 1-405); settings: protein: recombinant; tags: N-terminal GST; dsDNA, one strand shown
T9 sequence: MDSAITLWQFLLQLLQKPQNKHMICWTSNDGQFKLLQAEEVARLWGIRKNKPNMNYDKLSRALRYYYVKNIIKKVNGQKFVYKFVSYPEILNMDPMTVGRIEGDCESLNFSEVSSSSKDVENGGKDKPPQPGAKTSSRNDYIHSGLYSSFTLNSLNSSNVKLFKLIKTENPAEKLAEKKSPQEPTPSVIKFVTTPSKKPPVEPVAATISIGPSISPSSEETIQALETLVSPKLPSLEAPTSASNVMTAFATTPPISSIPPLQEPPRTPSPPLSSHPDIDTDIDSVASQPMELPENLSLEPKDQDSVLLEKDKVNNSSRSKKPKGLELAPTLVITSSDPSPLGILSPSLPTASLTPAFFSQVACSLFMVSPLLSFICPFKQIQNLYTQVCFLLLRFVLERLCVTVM
Method in brief: as §1

ETV2 = biological target: T10, ETV2 (Homo sapiens, UniProt O00321 1-342); settings: protein: recombinant; tags: N-terminal GST; dsDNA, one strand shown
T10 sequence: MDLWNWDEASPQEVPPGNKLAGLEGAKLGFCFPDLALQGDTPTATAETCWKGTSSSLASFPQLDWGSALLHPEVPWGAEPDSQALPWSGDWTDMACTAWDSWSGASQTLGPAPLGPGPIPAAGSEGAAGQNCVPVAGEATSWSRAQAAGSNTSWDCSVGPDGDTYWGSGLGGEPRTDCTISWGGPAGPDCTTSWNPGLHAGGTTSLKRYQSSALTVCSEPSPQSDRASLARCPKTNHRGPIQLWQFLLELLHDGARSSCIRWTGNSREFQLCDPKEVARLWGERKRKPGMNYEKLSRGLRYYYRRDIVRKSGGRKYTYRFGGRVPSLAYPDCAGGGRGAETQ
Method in brief: as §1

ELF3 = biological target: T11, ELF3 (Homo sapiens, UniProt P78545 1-371); settings: protein: recombinant; tags: N-terminal GST; dsDNA, one strand shown
T11 sequence: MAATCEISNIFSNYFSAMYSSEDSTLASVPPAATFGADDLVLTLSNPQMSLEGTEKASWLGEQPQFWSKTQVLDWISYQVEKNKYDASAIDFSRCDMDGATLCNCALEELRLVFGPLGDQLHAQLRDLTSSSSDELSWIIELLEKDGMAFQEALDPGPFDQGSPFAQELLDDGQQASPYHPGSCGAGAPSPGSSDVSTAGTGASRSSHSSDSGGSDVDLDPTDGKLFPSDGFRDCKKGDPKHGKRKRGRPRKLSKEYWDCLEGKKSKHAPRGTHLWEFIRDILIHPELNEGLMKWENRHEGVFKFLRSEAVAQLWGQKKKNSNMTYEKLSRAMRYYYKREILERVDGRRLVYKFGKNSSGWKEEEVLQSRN
Method in brief: as §1

CRX = CRX (Homo sapiens, UniProt O43186 1-299); settings: protein: recombinant; tags: N-terminal GST; dsDNA, one strand shown
Sequence of CRX (O43186 whole entry): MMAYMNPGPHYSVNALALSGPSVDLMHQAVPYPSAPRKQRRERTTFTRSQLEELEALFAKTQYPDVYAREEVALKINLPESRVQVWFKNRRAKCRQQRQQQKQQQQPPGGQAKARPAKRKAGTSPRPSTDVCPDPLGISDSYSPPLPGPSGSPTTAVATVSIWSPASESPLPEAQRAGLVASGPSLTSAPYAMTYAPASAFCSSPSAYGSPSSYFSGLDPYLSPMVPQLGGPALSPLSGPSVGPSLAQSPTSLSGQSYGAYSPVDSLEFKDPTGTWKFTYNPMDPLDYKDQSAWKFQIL
Method in brief: as §1

ETV1 = ETV1 (Homo sapiens, UniProt P50549 1-477); settings: protein: recombinant; tags: N-terminal GST; dsDNA, one strand shown
Sequence of ETV1 (P50549 whole entry): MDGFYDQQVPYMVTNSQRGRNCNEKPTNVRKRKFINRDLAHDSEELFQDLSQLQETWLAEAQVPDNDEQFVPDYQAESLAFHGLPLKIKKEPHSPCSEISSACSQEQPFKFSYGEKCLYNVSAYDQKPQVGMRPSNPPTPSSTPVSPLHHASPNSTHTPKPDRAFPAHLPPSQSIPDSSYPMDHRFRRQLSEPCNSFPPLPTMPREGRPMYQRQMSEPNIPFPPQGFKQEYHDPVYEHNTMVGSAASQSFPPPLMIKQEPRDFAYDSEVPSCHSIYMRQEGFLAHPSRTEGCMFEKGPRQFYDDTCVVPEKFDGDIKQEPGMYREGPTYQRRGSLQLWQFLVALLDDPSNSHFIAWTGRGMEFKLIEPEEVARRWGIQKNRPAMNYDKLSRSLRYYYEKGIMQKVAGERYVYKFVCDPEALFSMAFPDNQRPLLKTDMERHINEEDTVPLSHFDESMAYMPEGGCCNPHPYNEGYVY
Method in brief: as §1

Sequence: CTAATA
- binding signal (FLI1): 1.21 fold enrichment (6-mer frequency, TF over GST control)
- binding signal (ELK1): 1.15 fold enrichment (6-mer frequency, TF over GST control)
- binding signal (GABPA): 1.13 fold enrichment (6-mer frequency, TF over GST control)
- binding signal (ERG): 1.17 fold enrichment (6-mer frequency, TF over GST control)
- binding signal (ELF1): 1.19 fold enrichment (6-mer frequency, TF over GST control)
- binding signal (EHF): 1.25 fold enrichment (6-mer frequency, TF over GST control)
- binding signal (SPI1): 1.24 fold enrichment (6-mer frequency, TF over GST control)
- binding signal (SPIB): 1.17 fold enrichment (6-mer frequency, TF over GST control)
- binding signal (ELK3): 1.06 fold enrichment (6-mer frequency, TF over GST control)
- binding signal (FEV): 1.16 fold enrichment (6-mer frequency, TF over GST control)
- binding signal (ETV5): 1.21 fold enrichment (6-mer frequency, TF over GST control)
- binding signal (HSF1): 1.55 fold enrichment (6-mer frequency, TF over GST control)
- binding signal (SPIC): 1.29 fold enrichment (6-mer frequency, TF over GST control)
- binding signal (ELF4): 1.18 fold enrichment (6-mer frequency, TF over GST control)
- binding signal (ELK4): 1.1 fold enrichment (6-mer frequency, TF over GST control)
- binding signal (ETV2): 1.24 fold enrichment (6-mer frequency, TF over GST control)
- binding signal (ELF3): 1.16 fold enrichment (6-mer frequency, TF over GST control)
- binding signal (CRX): 2.09 fold enrichment (6-mer frequency, TF over GST control)
- binding signal (ETV1): 1.22 fold enrichment (6-mer frequency, TF over GST control)
